We go through 8 compounds from PubChem BioAssay (NCI).

Structures are written as SMILES. About 83,000 compounds went through this panel and 20% of them were active in at least one assay; those are over-represented in the sample as a whole.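 Single-concentration screen, 48 h exposure, 96-well plates. Endpoint: percent growth. Below 10 = active.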 A number with no mark means an inactive call. Calls of active or inactive are those of the source.

Experiment in all cases: NCI-60 one-dose screen, 48 h (100 = growth as untreated, 0 = no growth, -100 = all killed)
One assay deals with NCI-H23 lung. The conditions noted are these: 10 µM unless noted.
The next assay relates to NCI-H226 lung. The note with it: 10 µM unless noted.
For another assay, the system named is NCI-H322M lung. The note with it: 10 µM unless noted.
The next assay has as its system HOP-62 NSCLC. The note with it: 10 µM unless noted.
A further assay relates to NCI-H460 lung. The note with it: 10 µM unless noted.
The test system of the next assay is HOP-92 NSCLC. The conditions noted are these: 10 µM.
A further assay has as its system NCI-H522 lung. The note with it: 10 µM unless noted.
The next assay relates to A549/ATCC NSCLC. The conditions noted are these: 10 µM unless noted.
The next assay has as its system 786-0 renal. The conditions noted are these: 10 µM unless noted.
The test system of another assay is COLO 205 colon. The note with it: 10 µM unless noted.
In a further assay the test system is DU-145 prostate. The note with it: 10 µM unless noted.
In a further assay the test system is K-562 leukemia. The conditions noted are these: 10 µM unless noted.
For another assay, the system named is MALME-3M melanoma. The note with it: 10 µM unless noted.
In a further assay the test system is MDA-MB-231 breast. The note with it: 10 µM unless noted.
The test system of the next assay is RXF 393 renal. The conditions noted are these: 10 µM unless noted.
Another assay concerns SF-268 CNS. The note with it: 10 µM unless noted.
Another assay concerns SF-295 CNS. The conditions noted are these: 10 µM unless noted.
The subject of another assay is SF-539 CNS. The note with it: 10 µM unless noted.
In a further assay the test system is UACC-257 melanoma. The note with it: 10 µM unless noted.

On to `CNC(=O)c1c(NC(=O)c2cccc(C(F)(F)F)c2F)sc2c1CCC(=O)C2`, for which the growth with NCI-H23 lung is 8.64% (active); in the assay with NCI-H226 lung, 16.2%; in the assay on NCI-H322M lung, 82.4%; with HOP-62 NSCLC, 22.4%; in the assay with NCI-H460 lung, 7.32% (active); in the assay with HOP-92 NSCLC, -21.5% (active). Moreover, the growth with NCI-H522 lung is 4.78% (active); in the assay on A549/ATCC NSCLC it was 14.7%; in the assay with 786-0 renal, 18.1%; in the assay with COLO 205 colon it was -6.56% (active); in the assay with DU-145 prostate, 30.6%; with K-562 leukemia, 13.2%. For the same compound, the growth in the assay with MALME-3M melanoma is 6.12% (active); in the assay on MDA-MB-231 breast it was -28.8% (active); in the assay with RXF 393 renal, -11.4% (active); in the assay on SF-268 CNS, 16.7%; with SF-295 CNS, -6.97% (active); in the assay on SF-539 CNS, -56% (active). Besides, the growth in the assay on UACC-257 melanoma is -1.77% (active).
As for `C#Cc1nc(C(C)=O)cs1`, the growth was 102% in the assay with NCI-H23 lung; 99.7% in the assay with NCI-H226 lung; 106% in the assay with NCI-H322M lung; 103% in the assay on HOP-62 NSCLC; 106% with NCI-H460 lung; 111% in the assay with HOP-92 NSCLC. Moreover, the growth in the assay with NCI-H522 lung is 92.1%; in the assay with A549/ATCC NSCLC, 108%; with 786-0 renal, 98.6%; in the assay with COLO 205 colon, 115%; in the assay on DU-145 prostate it was 109%; in the assay on K-562 leukemia it was 90.6%. Also, the growth in the assay on MALME-3M melanoma was 105%; with MDA-MB-231 breast it was 103%; in the assay with RXF 393 renal, 95.6%; with SF-268 CNS, 105%; with SF-295 CNS it was 106%; in the assay on SF-539 CNS, 99.1%. The growth in the assay on UACC-257 melanoma is 107%.
`COc1ccccc1N1CCN(C2=CC(=O)C(C)=C(C)C2=O)CC1`: the growth with NCI-H23 lung was 99.5%; in the assay on NCI-H226 lung, 96.9%; with NCI-H322M lung, 112%; in the assay on HOP-62 NSCLC, 103%; in the assay on NCI-H460 lung it was 102%; in the assay with HOP-92 NSCLC, 117%. Moreover, the growth in the assay with NCI-H522 lung is 88.1%; with A549/ATCC NSCLC, 102%; with 786-0 renal, 108%; in the assay on COLO 205 colon, 112%; in the assay with DU-145 prostate, 105%; in the assay with K-562 leukemia, 96.9%. In addition, the growth in the assay on MALME-3M melanoma is 104%; in the assay with MDA-MB-231 breast, 102%; with RXF 393 renal, 97.7%; in the assay on SF-268 CNS it was 101%; in the assay with SF-295 CNS, 103%; in the assay on SF-539 CNS it was 100%. Besides, in the assay with UACC-257 melanoma, the growth is 96.4%.
Regarding `Cc1ccc(-c2nnc(SCc3ccc(O)c4ncccc34)n2-c2ccccc2)cc1`, the growth in the assay on NCI-H23 lung was 15.6%; with NCI-H226 lung, 24.4%; in the assay with NCI-H322M lung, 19.6%; with HOP-62 NSCLC, 10.6%; with NCI-H460 lung it was -15.8% (active); with HOP-92 NSCLC it was -12.5% (active). For the same compound, the growth with NCI-H522 lung was -5.09% (active); in the assay on A549/ATCC NSCLC it was 11.3%; in the assay on 786-0 renal, 25%; in the assay with COLO 205 colon, 25.6%; in the assay with DU-145 prostate, 30.2%; in the assay on K-562 leukemia, 6.04% (active). Besides, the growth is 3.77% (active) with MALME-3M melanoma; 23.6% with MDA-MB-231 breast; -0.61% (active) in the assay with RXF 393 renal; 14.8% with SF-268 CNS; -10.3% (active) in the assay on SF-295 CNS; 5.11% (active) with SF-539 CNS. Also, the growth with UACC-257 melanoma is -7.27% (active).
`Nc1cc(F)ccc1NC(=O)c1ccc(NC(=O)C/C=C/c2cccnc2)cc1`: the growth is 62.5% in the assay on NCI-H23 lung; 70.8% in the assay with NCI-H226 lung; 67% in the assay with NCI-H322M lung; 48.7% in the assay with HOP-62 NSCLC; 56.8% in the assay on NCI-H460 lung; 25.2% in the assay with HOP-92 NSCLC. Besides, the growth with NCI-H522 lung was 15.2%; with A549/ATCC NSCLC, 55.9%; in the assay on 786-0 renal, 72.6%; in the assay with COLO 205 colon, 21.2%; with DU-145 prostate, 23.7%; in the assay with K-562 leukemia, 26%. In addition, the growth in the assay on MALME-3M melanoma is 47.6%; in the assay on MDA-MB-231 breast it was 57.2%; in the assay on RXF 393 renal it was 87.1%; with SF-268 CNS it was 53.7%; in the assay on SF-295 CNS it was 41.6%; in the assay on SF-539 CNS it was 11.9%. For the same compound, the growth in the assay on UACC-257 melanoma is 55.8%.
As for `CNC(=O)c1cc(-c2ccc(NS(=O)(=O)c3ccc(C)cc3)cc2)nc2cccnc12`, the growth in the assay on NCI-H23 lung was 103%; in the assay with NCI-H226 lung it was 88.7%; with NCI-H322M lung, 110%; in the assay on HOP-62 NSCLC it was 99.7%; with NCI-H460 lung, 107%; in the assay with HOP-92 NSCLC, 103%. Moreover, the growth in the assay on NCI-H522 lung was 91.6%; in the assay with A549/ATCC NSCLC, 104%; in the assay with 786-0 renal, 110%; in the assay on COLO 205 colon, 116%; with DU-145 prostate, 113%; with K-562 leukemia it was 101%. For the same compound, the growth in the assay with MALME-3M melanoma is 101%; in the assay on MDA-MB-231 breast, 95%; in the assay with RXF 393 renal, 133%; with SF-268 CNS it was 107%; in the assay on SF-295 CNS it was 108%; in the assay on SF-539 CNS, 102%. Moreover, the growth in the assay with UACC-257 melanoma is 105%.
Take `O=S(=O)(NCCCNc1nccc(-c2[nH]c(-c3ccccc3)nc2-c2ccc(Cl)c(O)c2)n1)c1ccc(Br)cc1`: the growth with NCI-H23 lung is 46.1%; in the assay on NCI-H226 lung, 38.3%; in the assay with NCI-H322M lung it was 58.4%; with HOP-62 NSCLC it was 46.7%; in the assay with NCI-H460 lung it was 22.3%; in the assay on HOP-92 NSCLC, 46%. For the same compound, the growth is 26.6% in the assay with NCI-H522 lung; 30.2% in the assay with A549/ATCC NSCLC; 53.4% in the assay on 786-0 renal; 81.3% with COLO 205 colon; 47.7% with DU-145 prostate; 18.9% with K-562 leukemia. Besides, the growth in the assay on MALME-3M melanoma is 2.55% (active); in the assay on MDA-MB-231 breast it was 43.4%; in the assay on RXF 393 renal it was -6.2% (active); in the assay with SF-268 CNS, 37.9%; in the assay on SF-295 CNS, 2.98% (active); with SF-539 CNS, 46.7%. For the same compound, the growth with UACC-257 melanoma was 16.7%.
On to `Nc1ccccc1NC(=O)c1ccc(NC(=O)C/C=C/c2cccnc2)cc1`, for which the growth was 41.6% in the assay with NCI-H23 lung; 46.6% in the assay on NCI-H226 lung; 47.6% with NCI-H322M lung; 36.5% in the assay with HOP-62 NSCLC; 46.8% in the assay with NCI-H460 lung; 11.3% in the assay with HOP-92 NSCLC. The growth with NCI-H522 lung is 7.23% (active); in the assay on A549/ATCC NSCLC, 47.2%; in the assay on 786-0 renal, 53.3%; in the assay on COLO 205 colon it was 10.3%; in the assay with DU-145 prostate, 14.1%; in the assay with K-562 leukemia it was 17.1%. Moreover, the growth with MALME-3M melanoma is 18.1%; in the assay with MDA-MB-231 breast it was 50.5%; in the assay with RXF 393 renal, -13.9% (active); in the assay on SF-268 CNS, 35.3%; in the assay with SF-295 CNS, 34.9%; with SF-539 CNS, 7.57% (active). The growth in the assay with UACC-257 melanoma was 26.6%.
